Inhibition data for 40 compounds are collected here from PubChem BioAssay.

A number with no mark means an inactive call. How the calls were made is not given here.

Sequence of Pantothenate synthetase (Mycobacterium tuberculosis (strain ATCC 25618 / H37Rv)) (P9WIL5 whole entry, looked up): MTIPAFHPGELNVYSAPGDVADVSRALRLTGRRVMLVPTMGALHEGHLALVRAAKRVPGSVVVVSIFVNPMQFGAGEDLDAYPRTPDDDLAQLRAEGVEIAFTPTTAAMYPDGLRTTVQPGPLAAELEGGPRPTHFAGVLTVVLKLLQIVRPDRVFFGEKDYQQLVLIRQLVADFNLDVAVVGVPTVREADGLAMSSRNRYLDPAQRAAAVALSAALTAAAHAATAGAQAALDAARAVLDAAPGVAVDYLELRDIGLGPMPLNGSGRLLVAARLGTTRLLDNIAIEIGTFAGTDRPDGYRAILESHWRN

This assay concerns the target Pantothenate synthetase (Mycobacterium tuberculosis (strain ATCC 25618 / H37Rv)) (UniProt P9WIL5). The assay can be described thus: Coupled enzyme confirmation of inhibitors against recombinant Mtb PanC (AID 375).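 Further: 0% = full reaction with vehicle and 100% = no enzyme background.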 The note with it: coupled enzyme assay; at 10 µM, stronger effect = higher value.
Turning to `Cc1cc(/C=N\O)c(C)n1-c1ccncc1`, the inhibition (in general, the drop in the measured response relative to a control, in per cent) is 0%.

Consider `CC1(C)CC(=O)C2=C(C1)N(CC1CCCO1)C(=O)C2(O)C(F)(F)F` (stereo not given), for which the inhibition is 0%.

`Cc1nc2ccc(NC(=O)NCc3ccco3)cc2s1`: the inhibition is 0%.

For the compound `COCCCNC(=O)C1CCCN(C(=O)Nc2ccc(OC)cc2)C1` (stereo not given), the inhibition is 2%.

On to `O=C(O)c1ccc(S(=O)(=O)Cc2ccccc2)cc1`, for which the inhibition was 0%.

For `CN(CC(=O)Nc1ccccc1Cl)C(=O)COC(=O)CNC(=O)c1ccc(Br)o1`, the inhibition is 0%.

For the compound `N#CC1=C(SCC(=O)NC23CC4CC(CC(C4)C2)C3)NC(=O)C(C#N)C12CCCCC2` (stereo not given), the inhibition was 0%.

For `CCOC(=O)c1[nH]c2ccccc2c1NC(=O)C(C)(C)C`, the inhibition is 0%.

Take `CCn1nnnc1SCC(=O)N1CCOCC1`: the inhibition was 11%.

In the case of `CCCc1[nH]nc2c1C(c1cn[nH]c1-c1ccc(F)cc1)C(C#N)=C(N)O2` (stereo not given), the inhibition is 10%.

Regarding `Cc1nnc(SCc2nc3ccccc3s2)n1-c1ccccc1`, the inhibition was 3%.

Take `COc1cc(NC(=O)Cc2ccccc2OC)cc(OC)c1`: the inhibition was 0%.

For the compound `O=C1N(c2ccccc2)C2CS(=O)(=O)CC2N1c1ccc(Br)cc1` (stereo not given), the inhibition is 0%.

On to `CCN(CC)C(c1ccc(C)cc1)c1nnnn1C1CCCCC1` (stereo not given), for which the inhibition was 0%.

Take `Clc1ccc(SCCn2ccnc2)cc1`: the inhibition was 0%.

Regarding `CC(=O)NCCC(=O)Nc1ccc(C)c(F)c1`, the inhibition was 6%.

On to `CC(=O)Nc1ccc(NC2=CC(=O)CC(C)(C)C2)cc1`, for which the inhibition is 4%.

As for `COc1ccc(-c2nc(CSCC(=O)N3CCc4ccccc4C3)c(C)o2)cc1OC`, the inhibition is 0%.

With `CCCC(OC(=O)CN1C(=O)COc2ccccc21)C(=O)NC1CCCC1` (stereo not given), the inhibition was 0%.

In the case of `CCCOC(=O)c1[nH]c2c(c1C)C(=O)CC(c1cc(OC)c(OC)c(OC)c1)C2` (stereo not given), the inhibition is 0%.

On to `COc1ccc2nc(C)cc(N3CCOCC3)c2c1`, for which the inhibition was 0%.

Turning to `COCCNC(=O)C(C)OC(=O)c1nsc(Cl)c1Cl` (stereo not given), the inhibition was 0%.

Take `CCCC1CC(C)(C(=O)Cn2[nH]c(=O)ccc2=O)OC1=O` (stereo not given): the inhibition is 10%.

As to `C(/CCc1ccccc1)=N\n1cnnc1`, the inhibition is 8%.

Consider `CC(=O)c1c(C)nn(CC(O)COc2ccc3c(c2)CCC3)c1C` (stereo not given), for which the inhibition was 0%.

In the case of `COc1ccc(C(=O)N(CCN2CCOCC2)CC(=O)NC2CCCC2)cc1OC`, the inhibition is 1%.

Consider `CCOC(=O)N1CCN(c2c(N3CCN(c4ccccc4OC)CC3)c(=O)c2=O)CC1`, for which the inhibition was 0%.

In the case of `Cc1cc(C)c2c(N)c(C(=O)N3CCN(c4ncccn4)CC3)sc2n1`, the inhibition was 3%.

For the compound `O=C(CSc1ccccc1C(=O)NCCCN1CCCC1=O)NCc1ccco1`, the inhibition was 5%.

Turning to `Cc1cc(C(F)F)n2nc(C(=O)Nc3ccc(S(=O)(=O)N4CCCCCC4)cc3)nc2n1`, the inhibition was 1%.

Regarding `O=C(CSc1ncn[nH]1)NC1CC2CCC1C2` (stereo not given), the inhibition is 0%.

Turning to `COC(=O)c1nn(-c2ccc(-c3ccccc3)cc2)cc1O`, the inhibition is 0%.

Take `Cc1nc(/N=C\N(C)C)sc1C(=O)Nc1ccccc1`: the inhibition is 0%.

As for `COCCNC(=O)CC(NS(=O)(=O)c1ccc(NC(C)=O)cc1)C(C)C` (stereo not given), the inhibition is 0%.

On to `Cc1nc(N)[nH]c(=O)c1CCC(=O)OCC(C)C`, for which the inhibition was 0%.

As to `CCOC(=O)c1ccc(NC(=O)CSCc2ccco2)cc1`, the inhibition is 0%.

Turning to `Cc1ccccc1NC(=O)Cc1nnc(SCC(=O)N2CCN(c3ccccc3)CC2)n1C`, the inhibition was 4%.

As for `COc1ccc(C2CC(c3ccc(OC)cc3)n3nc(N)nc3N2)cc1` (stereo not given), the inhibition is 0%.

In the case of `CCOC(=O)N1CCN(C(=O)c2csc3c2CCCCC3)CC1`, the inhibition is 0%.

On to `CCCOc1ccc2nc(NC(=O)OC)[nH]c2c1`, for which the inhibition is 0%.
